Experimental data reported in PubChem BioAssay.
Active and inactive are the calls of the source.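 The calls were made as follows, unless noted: active = NADPH fluorescence slope more negative than the mean of all samples by about 3 SD, 99.7% confidence; inactive = the rest.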

What was measured:
[1] = inhibitors of TNFa-induced NFkB p65 translocation, primary screen, imaging, HUVEC, MLSMR starter and 10KST1 sets (AID 438;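 active = inhibition above 20% together with a positive visual image hit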;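 also: compound added about 3h40 before a 20 min TNFalpha stimulation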;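 as to inhibition: signal is the nuclear over cytoplasmic p65 intensity ratio per well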); conditions: HUVEC TNFa-induced p65 nuclear translocation; cell count: measured here: nuclei count (cytotoxicity indicator), at 2.08 µM; inhibition: at 2 µM, stronger effect = higher value, 0% TNFa-plus-vehicle, 100% no-TNFa wells
[2] = reduction of polyQ htt aggregates in cells – imaging, exon1htt(103Q)mCFP cells, high-content imaging, primary screen (AID 483;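 active = visual image review flags a hit and inhibition of aggregation exceeds 20%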;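 also: compound exposure lasted 3 days before fixation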;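 as to nuclei count: percent of the per-plate median nuclei count of sample wells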); conditions: exon1htt(103Q)mCFP cell line, aggregate imaging, at 2 µM; inhibition of aggregation: stronger effect = higher value; nuclei count: measured here: cell count, toxicity
[3] = endothelial E-selectin expression blockers – imaging, HUVEC, immunofluorescence, MLSMR starter and 10KST1 sets, primary screen (AID 487;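 active = visually confirmed hit in the image check and inhibition above 20%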;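 as to inhibition: signal is fraction of cell area covered by stained E-selectin grains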;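 as to nuclei count: 100% = median nuclei count of all wells on the same plate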); conditions: HUVEC TNFalpha-induced E-selectin immunofluorescence imaging, at 2 µM; inhibition: stronger effect = higher value; nuclei count: measured here: cell number, toxicity
[4] = molecular target: Voltage-gated potassium channel subunit beta-2 (Rattus norvegicus) (UniProt P62483); assay: inhibitors of rat Kvbeta2 reductase activity – biochemical, NADPH fluorescence, primary screen (AID 622;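 active = fluorescence slope higher than the sample average by over 3 SD, cut at about -0.22 in these data, passing the limit was not always enough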;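 also: slope of raw intensity against log time taken from 70 to 1610 s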); conditions: recombinant KvBeta, 4-cyanobenzaldehyde reduction, at 10 µM, stronger effect = higher value
[5] = molecular target: Voltage-gated potassium channel subunit beta-2 (Rattus norvegicus) (UniProt P62483); assay: enhancers of rat Kvbeta2 NADPH turnover – biochemical, NADPH fluorescence, primary screen (AID 623); conditions: Recombinant KvBeta, NADPH fluorescence decrease slope, 10 min; at 10 µM; stronger effect = lower value;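 also: fluorescence intensity change per second fitted from 20 to 320 s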
[6] = molecular target: Alpha-2C adrenergic receptor (Homo sapiens) (UniProt P18825); assay: compounds altering alpha2C-coupled GIRK flux – cell-based, HEK293 alpha2C/GIRK1/2, thallium flux, primary screen (AID 624;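 active = fluorescence slope after compound addition differing from the mean of all screened samples at 99.7% confidence, in either direction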;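 also: slope of fluorescence ratio to pre-addition baseline per second over 15 to 24 s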); conditions: thallium flux BTC fluorescence, at 10 µM, actives lie on both sides
[7] = blockers of RIG-like receptor reporter activation – cell-based, Sendai virus stimulus, luciferase, 10K MLSCN set, TLR/RLR signaling modifier project, primary screen (AID 602276;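 active = inhibition at or above 50% at 10 µM; inactive = inhibition below 50%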;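 also: firefly luciferase from ISG56 promoter only with Renilla not read in this screen; 0% = Sendai virus plus DMSO and 100% = medium plus DMSO without virus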); conditions: HEK293 RL24 IRF3 luciferase reporter, at 10 µM, stronger effect = higher value
[8] = TLR3 IRF3 reporter activation blockers – cell-based, poly I:C stimulus, luciferase, 10K MLSCN set, primary screen (AID 602277;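 active = inhibition of the reporter signal at or above 50%; inactive = inhibition below 50%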); conditions: HEK293-TLR3 RL24 IRF3 luciferase reporter, at 10 µM, stronger effect = higher value

Chain of Alpha-2C adrenergic receptor (Homo sapiens) (P18825 whole entry, looked up): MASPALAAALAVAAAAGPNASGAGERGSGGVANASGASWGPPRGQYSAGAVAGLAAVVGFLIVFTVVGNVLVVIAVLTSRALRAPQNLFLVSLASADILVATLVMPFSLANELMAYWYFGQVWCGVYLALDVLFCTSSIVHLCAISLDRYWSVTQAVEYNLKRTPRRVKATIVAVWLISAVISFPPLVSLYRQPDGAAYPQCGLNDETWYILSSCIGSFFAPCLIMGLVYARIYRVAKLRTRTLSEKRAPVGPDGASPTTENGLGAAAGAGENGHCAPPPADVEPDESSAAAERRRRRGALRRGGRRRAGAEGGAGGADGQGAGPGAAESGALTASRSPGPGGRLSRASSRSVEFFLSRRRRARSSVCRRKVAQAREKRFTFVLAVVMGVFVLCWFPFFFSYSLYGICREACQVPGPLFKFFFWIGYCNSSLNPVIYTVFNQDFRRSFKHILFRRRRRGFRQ
Chain of Voltage-gated potassium channel subunit beta-2 (Rattus norvegicus) (P62483 whole entry, looked up): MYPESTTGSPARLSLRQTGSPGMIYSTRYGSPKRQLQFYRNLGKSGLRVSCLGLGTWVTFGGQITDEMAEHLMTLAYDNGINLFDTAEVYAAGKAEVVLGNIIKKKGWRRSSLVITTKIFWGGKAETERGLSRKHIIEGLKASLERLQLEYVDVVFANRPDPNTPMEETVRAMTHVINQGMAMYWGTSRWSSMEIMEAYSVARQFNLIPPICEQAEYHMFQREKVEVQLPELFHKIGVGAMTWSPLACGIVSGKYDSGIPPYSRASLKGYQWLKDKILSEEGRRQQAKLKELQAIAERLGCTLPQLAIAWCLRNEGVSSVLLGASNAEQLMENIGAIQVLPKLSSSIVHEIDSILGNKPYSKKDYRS

| SMILES | cell count [1] | inhibition [1] | inhibition of aggregation [2] | nuclei count [2] [%] | inhibition [3] | nuclei count [3] [%] | fluorescence slope [4] | NADPH fluorescence slope [5] | slope [6] | inhibition [7] | inhibition [8] |
| --- | --- | --- | --- | --- | --- | --- | --- | --- | --- | --- | --- |
| COc1cc(C2N3CC4(C)CN2CC(C)(C3)C4)ccc1O (configuration not stated) | 309 | -4.3% (inactive) | 15.8% (inactive) | 74.7 | -33.6% (inactive) | 100 | -0.345 (inactive) | -5.2e-07 (inactive) | 0.0063 (inactive) | 0.715% (inactive) | 25.8% (inactive) |
| CN(c1ccccc1C(=O)N1CCN(c2cccc(Cl)c2)CC1)S(C)(=O)=O | 313 | -1.9% (inactive) | 3.7% (inactive) | 101 | 18.2% (inactive) | 120 | -0.432 (inactive) | -2.5e-05 (inactive) | 0.0047 (inactive) | 6.88% (inactive) | 8.69% (inactive) |
| CN(C)c1ccc(C(=O)Nc2nnc(-c3ccc(Cl)cc3)o2)cc1 | 671 | 1.3% (inactive) | -15.9% (inactive) | 109 | -46.6% (inactive) | 113 | -0.409 (inactive) | -6.1e-05 (inactive) | 0.00542 (inactive) | 13% (inactive) | 29.7% (inactive) |
| CCCCn1c(NC(=O)CC)c(C#N)c2nc3ccccc3nc21 | 273 | -0.9% (inactive) | 31.7% (inactive) | 80.6 | 45.9% (inactive) | 64.7 | -0.0219 (inactive) | -1.3e-05 (inactive) | 0.00421 (inactive) | 16.1% (inactive) | 9.45% (inactive) |
| CCC(CC)C(=O)Nc1cccc(C(=O)NCc2ccco2)c1 | 295 | 2.3% (inactive) | -17.4% (inactive) | 107 | -100% (inactive) | 138 | -0.428 (inactive) | -1.2e-05 (inactive) | 0.00559 (inactive) | -5.68% (inactive) | -18.7% (inactive) |
| CC1(C)CC(=O)C2=C(C1)NC(=O)CC2C(=O)NCc1ccc(F)cc1 (configuration not stated) | 533 | -11.5% (inactive) | -1.8% (inactive) | 86.7 | 3.2% (inactive) | 87.8 | -0.342 (inactive) | -4.7e-05 (inactive) | 0.00523 (inactive) | 7.38% (inactive) | 5.77% (inactive) |
| O=C(COC(=O)c1cnccn1)c1ccc(OC(=O)c2ccccc2)cc1 | 214 | -7.5% (inactive) | 21.7% (inactive) | 95.2 | -170% (inactive) | 132 | -0.359 (inactive) | -6.1e-05 (inactive) | 0.00809 (inactive) | 18.9% (inactive) | 35.6% (inactive) |
| O=C(CN(CCc1ccccc1)C(=O)CN1C(=O)COc2ccccc21)NCc1ccco1 | 571 | -2.3% (inactive) | -4.1% (inactive) | 55.5 | -12.8% (inactive) | 97.6 | -0.468 (inactive) | -3.2e-06 (inactive) | 0.00696 (inactive) | 16.4% (inactive) | 23.2% (inactive) |
| CC1=C(C(=O)N2CCCCC2)C2(CCC(C)CC2)OC1=O (configuration not stated) | 759 | -1.1% (inactive) | -11.5% (inactive) | 118 | -27.8% (inactive) | 120 | -0.524 (inactive) | -1.1e-05 (inactive) | 0.00741 (inactive) | 15.2% (inactive) | 20.4% (inactive) |
| CCN(CC)S(=O)(=O)c1ccc2c(c1)nc(SCC(=O)NC1CC1)n2-c1ccccc1OC | 531 | -14.3% (inactive) | 9.5% (inactive) | 109 | -137% (inactive) | 125 | -0.598 (inactive) | -7.2e-06 (inactive) | 0.00577 (inactive) | 14.2% (inactive) | 48.2% (inactive) |
| COc1ccccc1CC(=O)NCc1ccc2c(c1)OCO2 | 372 | -0.6% (inactive) | -2.1% (inactive) | 101 | -81% (inactive) | 114 | -0.392 (inactive) | -5.4e-05 (inactive) | 0.00532 (inactive) | 7.81% (inactive) | -10.6% (inactive) |
| CC(=O)Nc1ccc(NC(=O)Cn2cc3c(n2)CCC(C)C3)cc1 (configuration not stated) | 549 | -6.3% (inactive) | 3.5% (inactive) | 95.1 | -58.6% (inactive) | 103 | -0.284 (inactive) | -4.3e-05 (inactive) | 0.00496 (inactive) | 16.6% (inactive) | 23% (inactive) |
